20 compounds from PubChem BioAssay (NCATS) can be followed below.

Records with an inconclusive call do not appear. Unmarked numbers belong to inactive results. Calls of active or inactive are those of the source. Calls come from the whole dose curve; as a rule, active = well fitted curve in the direction sought with a large enough effect; inconclusive = small, poorly fitted or top-dose-only effect, or another doubt; inactive = no such curve, though single readings can be large; an effect the other way counts as inactive or inconclusive. Where a SMILES comes first, the peptide text is derived from it. [ ]: non-standard residue; d: D form. Hyp = O=C(O)[CH]1C[CH](O)CN1; Phe(ol) = N[CH](CO)Cc1ccccc1; Iva = CC[C](C)(N)C(=O)O; Aib = CC(C)(N)C(=O)O

Assay [1] relates to C33A. The assay can be described thus: Primary qHTS to identify gynecologic anti-cancer compounds using libraries of approved drugs and bioactive compounds (AID 1345084). For activity change, negative = cytotoxicity: % is set by controls: 0 for no effect and ±100 for the full control effect. Note: nearly all actives have a fitted effect of over 55% in size. Note: potency is the fitted concentration of half-maximal effect. The conditions noted are these: Gynecologic cancer cell panel viability, ATPlite luminescence, 48 h; series mostly up to 57.5 µM. The method in brief:
(§1)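 Cell viability after 48 h drug treatment, ATPlite luminescence readout; five doses.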

For assay [2], the system named is CAOV3. The description is as above. The conditions noted are these: Gynecologic cancer cell panel viability, ATPlite luminescence, 48 h; series mostly up to 57.5 µM. The essentials: as §1
(In general: In ATP-based viability assays light output follows the ATP content of the culture.)

For assay [3], the system named is CASKI. Described as above. The following applies: Gynecologic cancer cell panel viability, ATPlite luminescence, 48 h; series mostly up to 57.5 µM. The method in brief:
as §1

For assay [4], the system named is Es-2. The description is as above. The conditions noted are these: Gynecologic cancer cell panel viability, ATPlite luminescence, 48 h; series mostly up to 57.5 µM. The essentials:
as §1

For assay [5], the system named is HeLa. The assay is described as above. The conditions noted are these: Gynecologic cancer cell panel viability, ATPlite luminescence, 48 h; series mostly up to 57.5 µM. The method in brief:
as §1

For assay [6], the system named is Hek293T. The description is as above. The conditions noted are these: Gynecologic cancer cell panel viability, ATPlite luminescence, 48 h, control line for the selectivity index; series mostly up to 57.5 µM. The essentials:
as §1

The subject of assay [7] is JEG-3. Described as above. The following applies: Gynecologic cancer cell panel viability, ATPlite luminescence, 48 h; series mostly up to 57.5 µM. The essentials: as §1
Assay [8] deals with OV90. Described as above. The following applies: Gynecologic cancer cell panel viability, ATPlite luminescence, 48 h; series mostly up to 57.5 µM. The method in brief: as §1
The subject of assay [9] is NIH3T3. Description: qHTS assay to identify novel small-molecules to repurpose for Merkel cell carcinoma treatment (AID 1296009). Note: nearly all actives have a fitted effect of over 60% in size. The following applies: MCC and control cell lines, CellTiter-Glo viability, 72 h; series mostly up to 44.8 µM. The method in brief: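 Luminescence from CellTiter-Glo, read 10 min after addition at room temperature, reported viability following a 72 hr, 37 degree celsius treatment with NPC or MIPE compounds in titration; values normalized to plate controls.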

Assay [10] relates to PA-1. The assay can be described thus: Primary qHTS to identify gynecologic anti-cancer compounds using libraries of approved drugs and bioactive compounds (AID 1345084). For activity change, negative = cytotoxicity: % is set by controls: 0 for no effect and ±100 for the full control effect. Note: nearly all actives have a fitted effect of over 55% in size. Note: potency is the fitted concentration of half-maximal effect. The conditions noted are these: Gynecologic cancer cell panel viability, ATPlite luminescence, 48 h; series mostly up to 57.5 µM. The method in brief: as §1
Background: In qHTS, concentration-response curves come from the screen itself.

Assay [11] relates to Tov-21-G. The description is as above. The following applies: Gynecologic cancer cell panel viability, ATPlite luminescence, 48 h; series mostly up to 57.5 µM. The method in brief: as §1
Assay [12] deals with Tov112D. The assay is described as above. The conditions noted are these: Gynecologic cancer cell panel viability, ATPlite luminescence, 48 h; series mostly up to 57.5 µM. The essentials: as §1
Assay [13] has as its system SKOV3. The description is as above. The following applies: Gynecologic cancer cell panel viability, ATPlite luminescence, 48 h; series mostly up to 57.5 µM. The method in brief: as §1

On to `CCC(C)(NC(=O)C(CCC(N)=O)NC(=O)C1CC(O)CN1C(=O)C(C)(C)NC(=O)C(C)(C)NC(=O)C(CC(C)C)NC(=O)CNC(=O)C(NC(=O)C(C)(C)NC(=O)C(C)(C)NC(=O)C(C)(C)NC(=O)C(Cc1ccccc1)NC(C)=O)C(C)C)C(=O)N1CC(O)CC1C(=O)NC(C)(C)C(=O)NC(CO)Cc1ccccc1` (configuration not stated) (Ac-F[Aib][Aib][Aib]VGL[Aib][Aib][Hyp]Q[Iva][Hyp][Aib][Phe(ol)]; configuration not given here), for which the activity change, negative = cytotoxicity in assay [1] is -28.9% [at 6.55 µM]; in assay [2], -2.26% [at 6.55 µM]; in [3] it was -19.9% [at 6.55 µM]; in [4], -0.689% [at 6.55 µM]; in assay [5] it was -3.33% [at 6.55 µM]; in assay [6], -7.78% [at 6.55 µM]. Further, the activity change, negative = cytotoxicity in [7] is -14.6% [at 6.55 µM]; in assay [8], -17.1% [at 6.55 µM].

In the case of `CC1(C)CCC(C)(C)c2cc(C#Cc3ccc(C(=O)O)cc3)ccc21`, the Potency result in assay [9], in [1], in [2], in [4], in assay [5] and in assay [6] was “inactive” in each case. In addition, the Potency entry in assay [7], in assay [8], in assay [10], in assay [11] and in assay [12] was “inactive” in each case.

For the compound `COc1cc2ncnc(Nc3ccc(F)c(Cl)c3)c2cc1O`, the Potency result in assay [9], in assay [1], in assay [3], in assay [4], in [5] and in assay [6] was “inactive” each time. Also, the Potency entry in [7], in assay [10], in assay [13], in assay [11] and in [12] was “inactive” throughout.

For the compound `O=C1C[C@]23C=CCN4CCC5c6cc7c(cc6N1[C@@]5(CC2)C43)OCO7` (some centres not stated), the Potency result in [1], in assay [2], in assay [3], in [4], in [5] and in assay [6] was “inactive” in each case. Further, the Potency entry in assay [7], in [8] and in assay [10] was “inactive” each time.

On to `COc1ccc(C2(CNC(=O)c3ccc(NC(=O)c4ccco4)cc3)CCOCC2)cc1`, for which the Potency result in assay [1], in assay [2], in [3], in assay [4], in [5] and in [6] was “inactive” throughout. For the same compound, the Potency result in assay [7], in [8], in assay [10], in assay [13] and in assay [11] was “inactive” each time.

In the case of `Cc1[nH]c(/C=C2\C(=O)Nc3ccc(S(=O)(=O)N(C)c4cccc(Cl)c4)cc32)c(C)c1C(=O)N1CCN(C)CC1`, the Potency result in assay [1], in assay [3], in [4], in assay [5], in assay [6] and in [7] was “inactive” in each case. Also, the Potency result in assay [8], in assay [10], in assay [13] and in assay [11] was “inactive” in each case. Also, the Potency in assay [2] was 25.1 µM (active).

`C[C@@]12C(=O)N(c3ccc(C(=O)Nc4cccc5cccnc45)cc3)C(=O)[C@@H]1[C@@H]1C=C[C@H]2C1`: the Potency result in assay [1], in assay [2], in assay [3], in [4], in assay [5] and in assay [6] was “inactive” in each case. For the same compound, the Potency entry in assay [7], in [8], in [10], in assay [13] and in assay [11] was “inactive” throughout.

For `O=c1[nH]c2ccccc2n1CCN1CCN(c2cccc(C(F)(F)F)c2)CC1`, the Potency entry in assay [9], in assay [1], in assay [3], in assay [4], in assay [5] and in assay [6] was “inactive” throughout. Also, the Potency result in assay [7], in assay [8], in [10], in assay [13], in assay [11] and in assay [12] was “inactive” each time.

`O=C(NCC1(N2CCN(c3ccccc3)CC2)CCOCC1)c1cccnc1Sc1ccccc1`: the Potency entry in assay [1], in assay [2], in [3], in assay [4], in assay [5] and in assay [6] was “inactive” throughout. Besides, the Potency entry in [7], in assay [8], in assay [10], in assay [13] and in assay [11] was “inactive” each time.

Regarding `CCCc1cc(C)n(C)c(=O)c1CN(C)C(=O)c1cc(-c2ccc(N3CCN(C(C)C)CC3)nc2)cc2c1cnn2C(C)C`, the Potency entry in [9], in assay [3], in [4], in assay [6], in [7] and in assay [8] was “inactive” each time. Further, the Potency result in assay [10], in assay [13], in assay [11] and in [12] was “inactive” each time.

Take `CC(=O)NC(C(=O)O[C@H]1CCC(C)(C)[C@@H]2CC=C3C(=O)OCC3(O)[C@@]12C)C(C)C` (some centres not stated): the Potency result in [9], in assay [2], in [3], in [4], in assay [5] and in assay [6] was “inactive” each time. Besides, the Potency result in [7], in assay [11] and in assay [12] was “inactive” each time.

`COc1ccc(S(=O)(=O)Nc2c(C)cc(C)cc2C)cc1`: the Potency result in [1], in [2], in [3], in assay [4], in assay [5] and in assay [6] was “inactive” in each case. For the same compound, the Potency result in assay [7], in assay [8], in [10], in assay [13] and in assay [11] was “inactive” throughout.

Turning to `CCC(C)C(=O)OC12C(OC(C)=O)C(C)C3(O)C(C=C(CO)CC4(O)C(=O)C(C)=CC43)C1C2(C)C` (configuration not stated), the Potency entry in assay [9], in assay [2], in [3], in [5], in [6] and in assay [7] was “inactive” in each case. The Potency entry in assay [13], in assay [11] and in [12] was “inactive” in each case. In addition, the Potency in [4] is 0.316 µM (active).

Take `C=C1[C@H]2CC[C@H](C(=O)O)[C@@]23CC[C@H](C3)C1(C)C`: the Potency entry in [9], in [1], in assay [2], in [4], in assay [5] and in assay [6] was “inactive” throughout. Also, the Potency entry in assay [7], in assay [8], in assay [10], in assay [13], in [11] and in assay [12] was “inactive” throughout.

On to `C/C=C/[C@@H]1C=C[C@@H]2C[C@H](C)CC[C@H]2[C@]1(C)/C(O)=C1/C(=O)[C@@H](CO)N(C)C1=O`, for which the Potency result in assay [9], in assay [3], in assay [4], in assay [5], in [6] and in assay [7] was “inactive” each time. The Potency entry in assay [8], in assay [10], in [13], in [11] and in assay [12] was “inactive” in each case.

Take `COC(=O)CC(O)CC(O)/C=C/c1c(C)ccc2c1C(OC(C)=O)CC(C)C2` (configuration not stated): the Potency result in [9], in [1], in [2], in assay [3], in assay [4] and in assay [6] was “inactive” each time. Further, the Potency entry in assay [7], in [13] and in [11] was “inactive” in each case.

In the case of `C/C=C(\C)[C@@H]1C(C)=C[C@@H]2[C@H]([C@@H]1/C=C/C=C/C(=O)O)[C@@H](C)CC[C@@H]2O`, the Potency entry in assay [1] was “inactive”.

Regarding `COc1cc2ncnc(Nc3cccc(I)c3)c2cc1OC`, the Potency result in assay [9], in [1], in assay [3], in assay [4], in [6] and in assay [7] was “inactive” each time. The Potency entry in assay [8], in [10], in [11] and in assay [12] was “inactive” in each case.

Take `CCOC(=O)N1c2ccc(C(F)(F)F)cc2C(N(Cc2cc(C(F)(F)F)cc(C(F)(F)F)c2)C(=O)OC)CC1CC` (configuration not stated): the Potency entry in assay [1], in [2], in assay [3], in assay [4], in [5] and in [6] was “inactive” in each case. Besides, the Potency entry in assay [7], in [8], in assay [10], in assay [13], in [11] and in assay [12] was “inactive” throughout.

On to `CC(=O)O[C@@H]1[C@@H](O)[C@H](O[C@@H]2[C@@H](O)[C@@H](O)[C@H](O[C@H]3[C@H](O[C@H]4[C@H](O[C@H]5CC[C@@]6(C)C(CC[C@]7(C)C6CC=C6[C@@H]8CC(C)(C)CC[C@]8(C(=O)O)CC[C@]67C)[C@]5(C)CO)O[C@H](CO)[C@@H](O)[C@@H]4O)OC[C@@H](O)[C@@H]3O)O[C@H]2C)OC[C@H]1O` (some centres not stated), for which the activity change, negative = cytotoxicity in assay [1] is -4.66% [at 11.6 µM]; in assay [2] it was 10.9% [at 11.6 µM]; in assay [3] it was 17% [at 11.6 µM]; in assay [4], -1.31% [at 11.6 µM]; in [5], 2.05% [at 11.6 µM]; in assay [6] it was 1.05% [at 11.6 µM]. Further, the activity change, negative = cytotoxicity is 13.7% [at 11.6 µM] in assay [7]; 10.1% [at 11.6 µM] in [8]; -1.55% [at 11.6 µM] in assay [10]; 10.7% [at 11.6 µM] in [13]; -11% [at 11.6 µM] in assay [11]; -6.37% [at 11.6 µM] in [12].
